From PubChem
The list is not random: actives were taken first. Their share in the collection is about 11%.
Gal4-VP16 FLuc: VP16 counterscreen qHTS for inhibitors of ROR gamma transcriptional activity; Drosophila S2 Gal4-VP16 UAS-luciferase, luminescence, 20 h; Potency, µM (doses to about 53.6 µM), for the others: top-dose activity, negative = inhibition, usual class: inhibitors; actives 3.5% (n = 310,000); AID 2546, 2010;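 also: Gal4-VP16 expression switched on by copper sulfate through the metallothionein promoter; potency is read from the fitted curve at half-maximal effect; % is scaled to controls: 0 for no effect and ±100 for the full control effect; nearly all actives have a fitted effect of over 50% in size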
RORgamma inh: qHTS for inhibitors of ROR gamma transcriptional activity; actives 5.4% (n = 310,000); Drosophila S2 Gal4-RORgamma UAS-luciferase reporter, 20 h; AID 2551, 2010; Nuclear receptor ROR-gamma (Mus musculus), P51450; Potency, µM (titrated, usually from 53.6 µM), without a hit: top-dose activity change, negative = inhibition, hits mostly inhibitors; also: potency is read from the fitted curve at half-maximal effect; % is scaled to controls: 0 for no effect and ±100 for the full control effect; nearly all actives have a fitted effect of over 60% in size
Target sequence (P51450 whole entry, looked up, the tested form may be a part): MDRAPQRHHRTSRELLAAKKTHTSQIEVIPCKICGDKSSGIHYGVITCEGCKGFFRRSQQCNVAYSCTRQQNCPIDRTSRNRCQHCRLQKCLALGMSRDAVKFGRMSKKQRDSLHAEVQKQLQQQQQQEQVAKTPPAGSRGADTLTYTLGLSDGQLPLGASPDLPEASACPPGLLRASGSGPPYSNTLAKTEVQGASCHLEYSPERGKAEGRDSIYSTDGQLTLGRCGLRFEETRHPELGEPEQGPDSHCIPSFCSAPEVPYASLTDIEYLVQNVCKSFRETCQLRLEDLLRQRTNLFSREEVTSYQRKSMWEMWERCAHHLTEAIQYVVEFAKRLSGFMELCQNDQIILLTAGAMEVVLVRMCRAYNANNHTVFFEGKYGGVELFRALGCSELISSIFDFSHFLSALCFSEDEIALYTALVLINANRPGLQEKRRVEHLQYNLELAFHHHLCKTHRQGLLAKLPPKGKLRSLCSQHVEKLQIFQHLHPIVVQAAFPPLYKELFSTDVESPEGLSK
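Read-out: Photinus luciferase luminescence; inhibitors lower reporter signal. Insect Schneider cells with Gal4-ROR gamma fusion under metallothionein promoter, UAS reporter; 700 uM final copper sulfate induction, 20 hr, ambient temperature.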
SW480 rereplic: A quantitative high throughput screen for small molecules that induce DNA re-replication in SW480 colon adenocarcinoma cells. actives 1.8% (n = 340,000). AID 624297, 2012. Potency, µM (series often up to 46.1 µM), inactives show top-dose re-replication activation, actives largely listed as activators. SW480 DNA re-replication, Hoechst DNA content imaging, 48 h; also: potency is read from the fitted curve at half-maximal effect; % of control where 0% means no effect; nearly all actives have a fitted effect of over 55% in size
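Per well, 250 cells were exposed to pinned compound for 48 hr. Nuclear DNA was visualised with Hoechst (40 min, 37 C) and total object intensity recorded by fluorescence scanning.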
MCF10A rereplic: A quantitative high throughput screen for small molecules that induce DNA re-replication in MCF 10a normal breast cells. MCF 10A DNA re-replication, Hoechst nuclear intensity, 48 h. Potency, µM (titrated, usually from 46.1 µM), for inactives: at the highest dose activity, positive = re-replication, actives largely listed as activators. actives 2.9% (n = 350,000). AID 624296, 2012; also: potency is read from the fitted curve at half-maximal effect; % of control where 0% means no effect; nearly all actives have a fitted effect of over 50% in size
IL1B secr inh: qHTS for Inhibitors of Inflammasome Signaling: IL-1-beta AlphaLISA Primary Screen; THP-1 LPS/ATP IL-1B secretion, AlphaLISA, 16 h; stronger effect = lower value; activity change, % at 57.5 µM; actives 4.7% (n = 360,000); AID 743279, 2014; in the data active = activity change below about -50%; inconclusive = mostly about -30% to -49%; also: % is scaled to controls: 0 for no effect and ±100 for the full control effect
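THP-1 cells pretreated 1 hr with compounds (up to 57.5 uM final), then stimulated with LPS (250 ng/mL final) plus ATP (1.25 mM final); secreted IL-1B measured by AlphaLISA after 16 hr, decreased signal indicating inhibition.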
* = called active by the depositor; i = inactive; ? = inconclusive; · = not tested or not shown; [ ] = another dose, or the depositor's remark. Unless noted, calls follow the shape of the dose curve; as a rule, active = well fitted curve in the direction sought with a large enough effect; inconclusive = small, poorly fitted or top-dose-only effect, or another doubt; inactive = no such curve, though single readings can be large; an effect the other way counts as inactive or inconclusive.

SMILES | Gal4-VP16 FLuc | RORgamma inh | SW480 rereplic | MCF10A rereplic | IL1B secr inh
Cc1ccc(NC(=O)Nc2nnc([C@H]3C[C@H](O)[C@@H](CO)O3)s2)cc1 | · | · | · | · | -28
Cn1nnnc1SCCNCc1ccccc1OCc1ccccc1Cl | ? | ? | -1% | -4% | -50*
Cc1nn(-c2ccc(F)cc2)c(Cl)c1C(=O)N(C)CC(=O)Nc1cccc(F)c1 | · | · | 0% | -1% | -52*
O=C(CSc1nnc(-c2ccncc2)n1Cc1ccco1)N1c2ccccc2Sc2ccc(Cl)cc21 | -16% | ? | 16% | 24% | -74*
CCN1C(=O)N/C(=C/c2ccc(C)o2)C1=O | ? | ? | ? | ? | 0
COc1cc(C(=O)N/N=C/c2ccc(OC(=O)c3ccccc3)c(OC)c2)ccc1O | -14% | 38% | 21µM* | -31% | i
CCN1C(=O)[C@H]2[C@@H](c3ccc(C)cc3)N[C@]3(CCCN(CCC(C)C)C3=O)[C@H]2C1=O | · | · | · | · | -5
CCOC(=O)CN1C(=O)S/C(=C\c2ccc(-c3cccc(C(=O)O)c3C)o2)C1=O | · | · | 15% | 21% | 25
COC(=O)c1cc(OCC(=O)Nc2ccc3c(c2)CCC3)cc(C(=O)OC)c1 | · | · | -9% | 3% | 22
CC(=O)Nc1ccc(C(=O)Nc2nc(-c3ccccn3)cs2)cc1 | 4% | 7.9µM* | 10% | 17% | -2
Cc1cccc(C)c1NC(=S)NC(=O)CCc1ccccc1 | 10µM* | 2.8µM* | 3.3µM* | ? | 15
O=C(NCCc1c[nH]c2ccccc12)N[C@@H](Cc1ccccc1)C(=O)O | 0% | 0% | -47% | -22% | 7
COc1ccc(S(=O)(=O)N2CCCCC2)cc1NC(=O)CN(Cc1ccco1)Cc1ccco1 | · | · | -6% | 21µM* | -51*
CCC(=O)Nc1nc2ccccc2n1Cc1ccc(Cl)cc1 | 1.3µM* | 0.4µM* | ? | ? | 41
COc1cc(C=NO)nc(-c2ccccn2)c1 | · | · | 27% | 8% | 61
c1ccc(-c2ccccc2-c2nc(-c3cccnc3)no2)cc1 | -3% | -9% | 26% | ? | 0
Cc1cccc(-c2noc(CN(C(=O)c3ccc4c(c3)OCO4)C(C)C)n2)c1 | -16% | -2% | 3% | 0% | -13
Cc1cc(NC(c2ccc(Cl)cc2)c2ccc3cccnc3c2O)no1 (centres undefined) | 2µM* | 0.79µM* | ? | ? | 89
O=S1(=O)c2ccc(Br)cc2N2CCC[C@@H]2CN1Cc1ccc(Cl)cc1 | · | · | ? | ? | -3
COc1ccc(S(=O)(=O)N(C)C[C@H]2OCc3cnnn3CCCC(=O)N([C@@H](C)CO)C[C@H]2C)cc1 | · | · | · | · | -17
CCOc1ccc(NC(=O)CSc2nc3nc(C)cc(C)n3n2)cc1 | 11µM* | ? | -1% | 6% | -8
Cc1ccsc1/C=N/NC(=O)c1nnn(-c2nonc2N)c1CN(C)c1ccccc1 | 3.2µM* | 4µM* | 19% | -31% | -11
COc1ccc(C2=NN(c3nc(-c4ccc(CNC(C)=O)cc4)cs3)C(c3ccco3)C2)cc1 (centres undefined) | -7% | -14% | ? | 2.6µM* | -18
CC(=O)Nc1cncc(-c2cnn(CC(C)C)c2)n1 | · | · | · | · | 1
CN1C[C@@H]2C(c3ccccc3)C3(c4ccc(C#N)cc4)CC2(C3)[C@H]1c1ccccc1 (some centres undefined) | -4% | 15% | -18% | 5.2µM* | 7
SMILES | Gal4-VP16 FLuc | RORgamma inh | SW480 rereplic | MCF10A rereplic | IL1B secr inh
CNC(=O)c1ccc(-c2sc3nc(N4CCOCC4)c4c(c3c2N)CCCC4)o1 | 3% | -11% | 7.3µM* | ? | 5
COc1cc(S(=O)(=O)N2CCN(Cc3ccccc3)CC2)ccc1Br | 23% | -21% | ? | 10µM* | -13
O=C(Nc1ccc2c(c1)C(=O)OC2)c1ccc(Cl)cc1Cl | -10% | 22% | -18% | -9% | -22
CC(C)C(NC(=O)C(CC(=O)O)NC(=O)C(CCCCN)NC(=O)C(N)CCCN=C(N)N)C(=O)NC(Cc1ccc(O)cc1)C(=O)O (centres undefined) | 1% | 1% | 3% | 1% | ·
COc1ccc2nc(NC(=O)C3CC(=O)N(c4ccccc4)C3)sc2c1 (centres undefined) | 15% | 27% | 1% | 22% | -57*
CCCc1cc(=O)oc2cc(C)cc(OCC(=O)NCCCN3CCCC3=O)c12 | 1% | 2% | ? | 0% | 28
CN(C)C=Nc1ncc2c3ccccc3n(Cc3ccccc3)c2c1C#N | 6% | -21% | ? | ? | -4
Cc1ccc(-c2cc(C(=O)N/N=C/c3c(C)nn(C)c3C)c3ccccc3n2)cc1C | -6% | ? | 7% | ? | -51*
CCC(=O)NC(=S)Nc1cccc(NC(=O)CC)c1 | 3% | -21% | -7% | 3% | 6
C=CCNC(=S)NCc1ccc(CNC(=S)NCC=C)cc1 | -3% | 13% | -13% | 13% | 8
O=c1oc2ccccc2c2c1C1O[C@](c3ccsc3)(Cc3c1ccc1ccccc31)O2 | 0%[10 µM] | ? | · | · | ·
C=CCCCCCCCCCBr | 1% | 3% | · | · | ·
COc1ccc(OC)c(-c2csc(NC(=O)C3=COCCO3)n2)c1 | · | · | 2% | 23% | -12
COc1cccc(C(=O)N2CCCC(Nc3ccc(C)c(C)c3)C2)c1 (centres undefined) | -11% | 27% | -2% | 6% | -3
CC(C)(C)OC(=O)CNC(=O)c1[nH]cnc1C(=O)Nc1ccc(CNC(=O)OC(C)(C)C)cc1 | ? | 11µM* | -8% | ? | -27
CCCCCCC(C)NC(=S)Nc1cc(S(=O)(=O)N(C)C)ccc1C (centres undefined) | ? | 13µM* | ? | 18µM* | -2
O=C(NN=C1CCCC1)c1[nH]c2ccc(Br)cc2c1-c1ccccc1 | ? | 11µM* | ? | ? | ?
CCc1ccc(NC(=S)Nc2cccc(OC)c2)cc1 | ? | 7.9µM* | 6% | 15% | -18
N=c1c2c(-c3ccccc3)c(-c3ccccc3)oc2ncn1CCCN1CCOCC1 | ? | ? | ? | 12µM* | ?
O=C(Nc1nccs1)c1cc(-c2ccncc2)nc2ccccc12 | -14% | -31% | 0% | -11% | 18
